PubChem BioAssay (NCI)
This is part of a sample that, as a whole, favours compounds with a hit. Of some 83,000 tested, about 20% had one in any assay.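 Compound tested at a single concentration for 48 hours in 96-well plates; a percent growth value below 10 was scored as active.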 Calls of active or inactive are those of the source.

Legend:
Assay in all cases: NCI-60 one-dose screen, 48 h (100 = growth as untreated, 0 = no growth, -100 = all killed)
Details in all cases: 10 µM unless noted
[1] = test system: HCT-15 colon
[2] = test system: HT29 colon
[3] = test system: SNB-75 CNS
[4] = test system: SNB-19 CNS
[5] = test system: U251 CNS
[6] = test system: PC-3 prostate
[7] = test system: SK-MEL-5 melanoma
[8] = test system: UACC-62 melanoma
[9] = test system: LOX IMVI melanoma
[10] = test system: SK-MEL-28 melanoma
[11] = test system: SK-MEL-2 melanoma
[12] = test system: EKVX NSCLC
[13] = test system: SN12C renal
[14] = test system: UO-31 renal
[15] = test system: TK-10 renal
[16] = test system: ACHN renal
[17] = test system: CAKI-1 renal
[18] = test system: A498 renal
[19] = test system: CCRF-CEM leukemia
[20] = test system: MOLT-4 leukemia

Measured: growth

CN(CCC#N)c1ccc(/C=C2\NC(=O)NC2=O)cc1
inactive: [1] 104% | [2] 82.4% | [3] 102% | [4] 102% | [5] 112% | [6] 94.8% | [7] 102% | [8] 91.1% | [9] 87.9% | [10] 109% | [11] 100% | [12] 79.3% | [13] 98.6% | [14] 84.4% | [15] 93.5% | [16] 97.9% | [17] 82.8% | [18] 89.3% | [19] 107% | [20] 92%

CC(C)(C)C(=O)/C=C/c1ccc([N+](=O)[O-])cc1
inactive: [1] 42.1% | [2] 50.2% | [3] 81.1% | [4] 66.9% | [5] 58% | [6] 55.3% | [7] 81.7% | [8] 74.4% | [9] 36.9% | [10] 92.1% | [11] 89.2% | [12] 89.3% | [13] 92.1% | [14] 76.5% | [15] 91.4% | [16] 57.3% | [17] 96.1% | [18] 91% | [19] 44.3% | [20] 75.4%

COc1ccc(C2=CN3CC=CCC3CC2=O)cc1 (stereo not given)
inactive: [1] 108% | [2] 84.5% | [3] 103% | [4] 107% | [5] 91.4% | [6] 81.9% | [7] 96.4% | [8] 99.5% | [9] 99.8% | [10] 112% | [11] 92.1% | [12] 104% | [13] 97% | [14] 95.6% | [15] 103% | [16] 115% | [17] 99.7% | [18] 93.7% | [19] 108% | [20] 95%

C=CC1(C)C(O[Si](C)(C)C(C)(C)C)CC2C3OC(=O)NC31c1cccc3c1[C@H](C(=O)N3C)C2(C)C (stereo not given in full)
inactive: [1] 32.2% | [2] 57.2% | [3] 74.4% | [4] 78.7% | [5] 67% | [6] 10.6% | [7] 25.9% | [8] 29.4% | [9] 63% | [10] 63.7% | [11] 66.9% | [12] 44.2% | [13] 50.2% | [14] 49.5% | [15] 71.3% | [16] 59.6% | [17] 53.3% | [18] 62.6% | [19] 47.1% | [20] 26%

Clc1ccc(-c2cn3ccsc3n2)c(Cl)c1Cl
inactive: [1] 89.5% | [2] 105% | [3] 86.4% | [4] 105% | [5] 91% | [6] 93.5% | [7] 79.8% | [8] 67.7% | [9] 80.7% | [10] 120% | [11] 88.6% | [12] 65.2% | [13] 77.9% | [14] 70.1% | [15] 105% | [16] 90.1% | [17] 71.8% | [18] 76.7% | [19] 93.6% | [20] 80.4%

Cc1ccc(-c2csc(NC(=O)N3CCN(c4cc5c(cc4F)c(=O)c(C(=O)O)cn5C4CC4)CC3)n2)cc1
inactive: [3] 31.5% | [4] 26.9% | [5] 15.4% | [10] 35% | [12] 20.4% | [13] 15.5% | [15] 26.1% | [17] 22.2% | [19] 12.9%
active: [1] 9.36% | [2] 4.65% | [6] 7.37% | [7] -75.2% | [8] 3.86% | [9] 2.73% | [11] -26.3% | [14] 8.87% | [16] 5.91% | [18] 2.51% | [20] 3.49%

O=C1OCC2=C1C(c1cccc(F)c1)c1cc3c(cc1N2CCO)OCO3 (stereo not given)
active: [2] 5.77% | [18] 3.08% | [19] 7.3%
inactive: [1] 22.1% | [3] 16.9% | [4] 32.9% | [5] 21.7% | [6] 25.1% | [7] 22.8% | [8] 47.2% | [9] 34.9% | [10] 59.5% | [11] 26% | [12] 46.1% | [13] 48.3% | [14] 36.9% | [15] 52.3% | [16] 34.5% | [17] 23.8% | [20] 25.6%

O[C@@H](c1cc(C(F)(F)F)nc2c(C(F)(F)F)cccc12)[C@H]1CCCCN1
inactive: [1] 77.5% | [2] 53.8% | [3] 36.6% | [4] 54.8% | [5] 47.7% | [6] 49.4% | [7] 82% | [8] 56.2% | [9] 29.4% | [10] 98.3% | [11] 77% | [12] 69.7% | [13] 63.8% | [14] 50.4% | [15] 66% | [16] 37.8% | [17] 76.5% | [18] 60% | [19] 73% | [20] 31.8%

CCOC(=O)C(=Cc1cccc(C#N)c1)C(=O)OCC
active: [9] -44.1%
inactive: [1] 39% | [2] 20% | [3] 60.2% | [4] 85.1% | [5] 76.1% | [6] 62.8% | [7] 85.8% | [8] 53.4% | [10] 50.3% | [11] 59.9% | [12] 82.3% | [13] 79.8% | [14] 54.3% | [15] 35.9% | [16] 23.7% | [17] 79.9% | [18] 122% | [19] 28.5% | [20] 50%

COC(=O)/C=C1/SC(=Nc2cccc(Cl)c2)N(CCc2c[nH]c3ccc(O)cc23)C1=O
active: [1] -11.6% | [5] 4.91% | [6] 9.39% | [9] -39.2% | [11] -15.8% | [19] 0.545% | [20] -8.3%
inactive: [2] 49.2% | [3] 38.7% | [4] 14.3% | [7] 41.4% | [8] 13.8% | [10] 17.4% | [12] 45.7% | [13] 10% | [14] 17.7% | [15] 89.2% | [16] 15.9% | [17] 37.4% | [18] 79.9%

C=C(CN1CC=CCC1)[C@@H]1CC[C@]2(CO)CC[C@]3(C)[C@H](CC[C@@H]4[C@@]5(C)CC[C@H](O)C(C)(C)[C@@H]5CC[C@]43C)[C@@H]12
inactive: [1] 92.2% | [2] 55.3% | [3] 108% | [4] 99.8% | [5] 88.3% | [6] 77.5% | [7] 96.2% | [8] 98% | [9] 99.8% | [10] 101% | [11] 110% | [12] 104% | [13] 98.1% | [14] 93.7% | [15] 123% | [16] 114% | [17] 106% | [18] 112% | [19] 91.3% | [20] 86.5%

COc1cc2cc(NCc3ccc(OC(F)F)cc3)nc(C)c2cc1OC
inactive: [1] 59.9% | [2] 25.7% | [3] 88.1% | [4] 66.2% | [5] 62.3% | [6] 64.5% | [7] 68.3% | [8] 47% | [9] 27.7% | [10] 72.7% | [11] 79.8% | [12] 75.6% | [13] 62.6% | [14] 38.6% | [15] 54.1% | [16] 69.5% | [17] 51.5% | [18] 30.5% | [19] 68.9% | [20] 63.3%

CCCCCCCCn1ccc2cc(NC(=O)Cn3cc(CN4CCCCCC4)nn3)ccc21
active: [1] -65.9% | [2] -48.3% | [5] -43.6% | [7] 0.757% | [8] -70.9% | [9] -90.8% | [10] -86.1% | [11] -66.6% | [14] -87.6% | [16] -36% | [17] -39.9% | [19] 1.06% | [20] -27.5%
inactive: [3] 87.5% | [4] 14.4% | [6] 40% | [12] 74.1% | [13] 23% | [15] 71.4% | [18] 88.9%

Brc1ccc(-c2cnc3nonc3n2)cc1
inactive: [1] 54.8% | [2] 70.2% | [3] 96% | [4] 88.2% | [5] 92.5% | [6] 57.1% | [7] 48.5% | [8] 51.7% | [9] 38% | [10] 104% | [11] 88.9% | [12] 72.1% | [13] 96.1% | [14] 63.6% | [15] 96.3% | [16] 76.9% | [17] 59.7% | [18] 96.7% | [19] 30% | [20] 37.5%

CCOC(=O)c1c(NC(=O)c2ccc(OC)cc2)sc2c(CN(C)C)c(O)ccc12
active: [10] -30.4% | [16] 6.26%
inactive: [1] 52.5% | [2] 13.9% | [3] 67.7% | [4] 89% | [5] 79.5% | [6] 78.9% | [7] 81.3% | [8] 95.7% | [9] 61.3% | [11] 105% | [12] 95.9% | [13] 77.5% | [14] 88.8% | [15] 94.4% | [17] 72.3% | [18] 68.9% | [19] 56.6% | [20] 61.2%

CCCCCCCCCCCCCCCCCCOc1ccccc1CC(=O)NCC[N+]1(C)CCOCC1
inactive: [1] 91.1% | [2] 29.8% | [3] 46.9% | [4] 25.9% | [5] 10.1% | [7] 75% | [8] 56.3% | [9] 55.5% | [10] 74.7% | [11] 74.6% | [12] 91.3% | [13] 40.5% | [14] 77.3% | [16] 84.5% | [17] 98.6% | [18] 67.4% | [20] 14.6%
active: [6] -46.4% | [15] 7.69% | [19] -36.4%
